Targets with a hit are over-represented here; the source holds about 7,900 in all. About 0.6% of all pairs of compound and target were hits.
Each molecule was assayed against ZCCHC9 (UniProt Q8N567) (assay: log2 fold change, soluble protein after heating vs DMSO (PISA); higher = thermal stabilisation; K562 cells, 10 uM, 30 min; active = over 0.2 and 3.5 SD of the protein, either way, in both replicates (recomputed)).
Summary of the method: (§1)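 For each measurement, 10 μM compound was applied for 30 min to K562 cells at 2×10^6 cells/mL. Aliquots were heated for 3 min across 48°C-58°C, pooled, and extracted in PBS with 0.5% NP-40 at 4°C; the supernatant after 21,000xg for 90 min was soluble protein. This was quantified by TMTpro 16plex LC-MS/MS with channel sums equalised, and thermal stability was reported relative to control samples from duplicates, on a log2 fold-change scale.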

Chain of ZCCHC9 (Q8N567 whole entry, looked up): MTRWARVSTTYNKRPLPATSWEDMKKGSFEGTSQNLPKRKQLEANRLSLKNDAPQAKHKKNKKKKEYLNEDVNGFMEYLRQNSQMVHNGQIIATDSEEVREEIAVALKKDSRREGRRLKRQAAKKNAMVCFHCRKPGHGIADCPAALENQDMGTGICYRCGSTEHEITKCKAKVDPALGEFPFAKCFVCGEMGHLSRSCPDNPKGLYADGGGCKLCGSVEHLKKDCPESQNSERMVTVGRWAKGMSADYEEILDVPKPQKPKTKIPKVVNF

log2 fold change, inactive:
NCC(=O)Nc1ccc(-n2nc(C(F)(F)F)cc2-c2ccc3c(ccc4ccccc43)c2)cc1 -0.013
CN1CCN(c2nc(C3=C(c4c[nH]c5ccccc45)C(=O)NC3=O)c3ccccc3n2)CC1 [sotrastaurin] 0.243
CCn1cc(-c2ccnc3[nH]c(-c4cccc(CN(C)C)c4)cc23)c(-c2ccc(NC(=O)N(C)C)cc2)n1 0.201
COc1cccc2cc(-c3nc([C@H]4CC[C@H](C(=O)O)CC4)n4ncnc(N)c34)[nH]c12 -0.121
CS(=O)(=O)c1ccc(-c2cnc(N)c(C(=O)Nc3ccccc3)n2)cc1 0.1
O=C(CCCCCCNC(=O)c1cnc(N(c2ccccc2)c2ccccc2Cl)nc1)NO [citarinostat] -0.161
NC1(c2ccc(-c3nc4ccn5c(=O)[nH]nc5c4cc3-c3ccccc3)cc2)CCC1 0.218
COC(=O)[C@H](CCSC)NC(=O)c1ccc(NC[C@@H](N)CS)cc1-c1ccccc1 0.081
CN(C)CC(=O)Nc1ccc2[nH]c(=O)c3ccccc3c2c1 -0.125
Cc1cccc(CC(=O)N2CCc3c2ccc(-c2cn(C)c4ncnc(N)c24)c3F)n1 -0.048

The molecules below were run against ZDHHC17 (UniProt Q8IUH5) in the same assay as above.
Summary of the method: as §1

Chain of ZDHHC17 (Q8IUH5 whole entry, looked up): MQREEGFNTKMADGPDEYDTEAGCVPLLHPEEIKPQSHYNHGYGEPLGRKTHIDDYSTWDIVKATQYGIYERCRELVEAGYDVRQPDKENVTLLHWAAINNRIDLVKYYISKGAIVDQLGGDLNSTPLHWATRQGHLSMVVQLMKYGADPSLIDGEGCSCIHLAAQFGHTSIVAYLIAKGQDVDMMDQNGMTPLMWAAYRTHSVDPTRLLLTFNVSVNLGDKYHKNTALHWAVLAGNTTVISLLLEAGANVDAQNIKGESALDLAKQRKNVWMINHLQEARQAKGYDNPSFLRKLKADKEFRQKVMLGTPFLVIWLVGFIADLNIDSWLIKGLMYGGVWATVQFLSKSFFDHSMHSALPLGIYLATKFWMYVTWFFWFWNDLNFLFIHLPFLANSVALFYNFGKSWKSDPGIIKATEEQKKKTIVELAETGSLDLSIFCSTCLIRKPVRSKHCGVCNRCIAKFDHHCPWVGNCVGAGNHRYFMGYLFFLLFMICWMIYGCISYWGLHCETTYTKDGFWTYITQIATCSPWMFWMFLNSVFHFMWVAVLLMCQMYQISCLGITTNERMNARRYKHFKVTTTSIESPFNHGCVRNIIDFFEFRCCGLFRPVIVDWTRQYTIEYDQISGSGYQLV

log2 fold change, inactive:
CON(C)C(=O)N1N=C(c2cc(F)ccc2F)S[C@@]1(CCCN)c1ccccc1 [filanesib] -0.219
NC(=O)Nc1cc(-c2cccc(F)c2)sc1C(=O)N[C@H]1CCCNC1 0.084
Cn1cncc1[C@@](N)(c1ccc(Cl)cc1)c1ccc2c(c1)c(-c1cccc(Cl)c1)cc(=O)n2C [tipifarnib] 0.032
CN1CCC(CNc2ccc3ncc(-c4cccc(OC(F)(F)F)c4)n3n2)CC1 0.065
Cc1cc(Nc2cc(CN3CCOCC3)c3nc(C)c(Cc4ccc(Cl)cc4F)n3n2)n[nH]1 [gandotinib] 0.052
CC[C@@H]1C(=O)N(C)c2cnc(Nc3ccc(C(=O)NC4CCN(C)CC4)cc3OC)nc2N1C1CCCC1 -0.009
CCCS(=O)(=O)Nc1ccc(F)c(C(=O)c2c[nH]c3ncc(-c4ccc(Cl)cc4)cc23)c1F [vemurafenib] 0.016
CS(=O)(=O)CCNCc1ccc(-c2ccc3ncnc(Nc4ccc(OCc5cccc(F)c5)c(Cl)c4)c3c2)o1 [lapatinib] -0.022
CCCc1cc(C)[nH]c(=O)c1CNC(=O)c1cc(-c2ccnc(N3CCN(C)CC3)c2)cc2c1cnn2C(C)C -0.061
Cc1ccc(NC(=O)c2cccc(C(C)(C)C#N)c2)cc1Nc1ccc2ncn(C)c(=O)c2c1 0.076
c1cc(OCCN2CCCCC2)cc(-c2n[nH]c3ccc(-c4nnc[nH]4)cc23)c1 0.068
COC(=O)N[C@@H](C)CNc1nccc(-c2cn(C(C)C)nc2-c2cc(Cl)cc(NS(C)(=O)=O)c2F)n1 [encorafenib] -0.015
O=C(O)c1ccc2c(c1)nc(Nc1cccc(Cl)c1)c1ccncc12 [silmitasertib] 0.025
FC(F)(F)c1ccc(/C=C/c2nc(COc3ccc(CCCCn4ccnn4)cc3)co2)cc1 [mubritinib] 0.051
CNCc1ccc(-c2[nH]c3cc(F)cc4c3c2CCNC4=O)cc1 [rucaparib] -0.034
COc1cc(Nc2ncc3c(n2)-c2ccc(Cl)cc2C(c2c(F)cccc2OC)=NC3)ccc1C(=O)O [alisertib] -0.02
CC[C@@H]1C(=O)N(C)c2cnc(Nc3ccc(C(=O)N[C@H]4CC[C@H](N5CCN(CC6CC6)CC5)CC4)cc3OC)nc2N1C(C)C [volasertib] -0.095
CNC(=O)c1ccc(Nc2ncc(C(F)(F)F)c(NCc3nccnc3N(C)S(C)(=O)=O)n2)cc1 [defactinib] -0.007
COc1cc2nc(-c3cc(F)ccc3O)nc(N[C@@H]3CNC[C@H]3C(C)(C)O)c2cc1OC 0.029
Nc1ccccc1NC(=O)c1ccc(CNC(=O)OCc2cccnc2)cc1 [entinostat] -0.047
NCC(=O)Nc1ccc(-n2nc(C(F)(F)F)cc2-c2ccc3c(ccc4ccccc43)c2)cc1 0.012

Source: the supplement of paper PMC10849652
